Experimental findings from PubChem BioAssay are described below.

Assay [1] in a line: Her2 expression decrease, cell viability multiplex – SKBR3 breast tumor cells, AlphaScreen, ATP viability, primary screen (AID 461;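 active means Her2 level under about 52% in both replicate screens, with viability over 70% of control, limit read from the data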;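 on Her2 level: lower value means less Her2 protein in the cells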;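 on viability: percent of carrier control wells set as 100% viability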). The settings on record: SKBR3 Her2 protein level, 18-24 h, measured here: SKBR3 viability, ATP luminescence, at 10 µM. On the technique in general: Bead proximity is the source of the signal in Alpha formats.
In assay [2] the target is Receptor tyrosine-protein kinase erbB-2 (Homo sapiens) (UniProt P04626). Described as above. The settings on record: 18-24 h, at 10 µM, stronger effect = lower value.
A short description of assay [3]: reduced viability of SK-BR-3 breast cancer cells – cell-based, 24 h, human, pilot screen (AID 572;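 active means viability at or below 10% of carrier control in both of two separate runs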;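 further: compound exposure lasted between 18 and 24 h rather than exactly 24 h; 100% = carrier-treated control wells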). The settings on record: SK-BR-3 viability, CellTiter-Glo luminescence, at 10 µM, stronger effect = lower value. In general terms: ATP-based viability assays read luminescence as a measure of living cells.
A short description of assay [4]: HUVEC growth inhibition – cell-based, human, primary screen (AID 575;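 active means viability at or below 30% in both replicate assays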;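 further: 100% = median of untreated cell wells with 0.1% DMSO on each plate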). The settings on record: HUVEC proliferation, CellTiter-Glo luminescence, 72 h; at 10 µM; stronger effect = lower value.
Assay [5] in a line: H69AR cell proliferation blockers – human, duplicate replicates, primary screen (AID 580;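 active means viability at or under a set limit in both replicates, limit being median viability minus 3 SD, cut at about 48% in these data, passing the limit was not always enough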;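 further: 100% = mean luminescence of untreated wells and 0% = no signal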). The settings on record: H69AR lung tumor cells viability, ATP luminescence, 72 h; at 10 µM; stronger effect = lower value.
Assay [6] can be described thus: MRP1 drug-resistance reversers in H69AR cells – cell-based, doxorubicin co-treatment, pilot screen (AID 601;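 active means viability loss from added drug above about 55%, and viability with drug at most 40%, in both replicates, limit read from the data, passing the limit was not always enough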). The settings on record: CellTiter-Glo, 72 h, at 10 µM; for differential viability (reversal): stronger effect = higher value.
Assay [7] in a line: yeast transport mutant growth inhibition pilot in 384-well plates, post-Golgi transport modulator project (AID 636; in the data active means inhibition above about 31%). The settings on record: absorbance 615 nm, about 18 h, stronger effect = higher value.
The nature of assay [8]: growth suppression of yeast trafficking mutant, preliminary HTS, modulators of trafficking downstream of Golgi apparatus project, 1536-format plate, OD 615 nm (AID 637; in the data active means inhibition above about 30%). The settings on record: yeast transport mutant growth, absorbance 615 nm, 18 h; stronger effect = higher value.
Assay [9] can be described thus: S. cerevisiae growth inhibition in permissive medium (OD615), pilot counter-assay for S. cerevisiae lifespan shortening project, permissive growth control (AID 705;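 active means growth inhibition above 25% in both replicates, a cutoff set 3 SD above the mean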). The settings on record: OD615, 24 h, at 10 µM, stronger effect = higher value.
Assay [10] can be described thus: S. cerevisiae growth inhibition in restrictive medium, OD615, pilot screen, restrictive growth control, yeast lifespan reduction project (AID 706;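 active means growth inhibition above a set limit, 3 SD over mean compound inhibition, in both replicates, cut at about 43% in these data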;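 further: modified DeaD lifespan yeast strain shifted to restrictive glucose medium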). The settings on record: OD615, 48 h, at 10 µM, stronger effect = higher value.
A short description of assay [11]: doxorubicin toxicity protection in MRP-1 cells – H69AR cells, CellTiter-Glo, duplicate, MRP-1 activator project, pilot screen (AID 807).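 Further: compound pretreatment 18-22 h then 72 h combined with doxorubicin; 0% = doxorubicin alone and 100% = vehicle without doxorubicin.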 The settings on record: H69AR viability with doxorubicin, CellTiter-Glo luminescence; at 10 µM; stronger effect = higher value.
Assay [12] can be described thus: viability of HCT116 without oncogenic beta-catenin – human colon tumor cells, pilot screen (AID 823;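 active means cell viability at or below a set limit in both duplicate runs, the limit being the all-compound median minus 4 SD, cut at about 23% in these data, passing the limit was not always enough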;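 further: 0% = wells killed by 20 µM Hyamine and 100% = untreated DMSO cell wells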). The settings on record: HCT116 beta-catenin knockout viability, CellTiter-Glo, 60 h; at 10 µM; stronger effect = lower value.
Assay [13] is described as follows: viability of PTEN-null HCT116 cells – cell-based, HCT116 clonal line, CellTiter-Glo, pilot screen (AID 824;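 active means viability at or below 27.92% in each of two runs, the all-compound median minus 4 SD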;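 further: 0% = 20 µM Hyamine control and 100% = vehicle cell control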). The settings on record: HCT116 PTEN-deleted viability, 60 h, at 10 µM, stronger effect = lower value.
Assay [14] can be described thus: RAM pathway blockade in budding yeast – dse1pr::URA3 reporter, 5-FOA selection, pilot screen (AID 869;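 active means inhibition over a set limit, the all-compound mean plus 3 SD, in both replicate runs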;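 further: 0% = DMSO wells with no growth and 100% = 10 µM 1-NA-PP1 with full growth; RAM network block rescues cells from 5-FOA so hits raise OD615 growth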). The settings on record: S. cerevisiae dse1pr::URA3 5-FOA growth, OD615, 2 d; at 10 µM; stronger effect = higher value; strain carries analog-sensitive mutant Cbk1 kinase.
Assay [15] can be described thus: RAM signaling pathway blockade in yeast – S. cerevisiae, Pdr1DBD-CYC8 efflux-inhibited sensitized strain, primary screen (AID 1298;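 active means RAM network inhibition above 8.4% in each of two replicates, 3 SD over the compound average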;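 further: 0% = DMSO untreated cells without growth and 100% = 10 µM 1-NA-PP1 full growth; higher means more yeast growth rescued from 5-FOA killing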). The settings on record: S. cerevisiae cbk1-as DSE1-URA3 strain, 5-FOA growth OD615, 2 d; at 50 µM; stronger effect = higher value.
[16] abbreviates: H69AR cells + 2 uM doxorubicin, measured here: viability with 2 uM doxorubicin, stronger effect = lower value.
The mark [17] stands for this setting: H69AR cells, compound alone cytotoxicity.

Results filed as inconclusive are left out. The source made the active and inactive calls.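 How the source made its calls, unless noted: active means viability increase at or above a cutoff of the median across tested compounds plus 3 SD (cut at about 8.5% in these data, passing the limit was not always enough); inconclusive means some gains above the cutoff, reason not given; inactive means the rest.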

Receptor tyrosine-protein kinase erbB-2 (Homo sapiens), sequence (P04626 whole entry, looked up): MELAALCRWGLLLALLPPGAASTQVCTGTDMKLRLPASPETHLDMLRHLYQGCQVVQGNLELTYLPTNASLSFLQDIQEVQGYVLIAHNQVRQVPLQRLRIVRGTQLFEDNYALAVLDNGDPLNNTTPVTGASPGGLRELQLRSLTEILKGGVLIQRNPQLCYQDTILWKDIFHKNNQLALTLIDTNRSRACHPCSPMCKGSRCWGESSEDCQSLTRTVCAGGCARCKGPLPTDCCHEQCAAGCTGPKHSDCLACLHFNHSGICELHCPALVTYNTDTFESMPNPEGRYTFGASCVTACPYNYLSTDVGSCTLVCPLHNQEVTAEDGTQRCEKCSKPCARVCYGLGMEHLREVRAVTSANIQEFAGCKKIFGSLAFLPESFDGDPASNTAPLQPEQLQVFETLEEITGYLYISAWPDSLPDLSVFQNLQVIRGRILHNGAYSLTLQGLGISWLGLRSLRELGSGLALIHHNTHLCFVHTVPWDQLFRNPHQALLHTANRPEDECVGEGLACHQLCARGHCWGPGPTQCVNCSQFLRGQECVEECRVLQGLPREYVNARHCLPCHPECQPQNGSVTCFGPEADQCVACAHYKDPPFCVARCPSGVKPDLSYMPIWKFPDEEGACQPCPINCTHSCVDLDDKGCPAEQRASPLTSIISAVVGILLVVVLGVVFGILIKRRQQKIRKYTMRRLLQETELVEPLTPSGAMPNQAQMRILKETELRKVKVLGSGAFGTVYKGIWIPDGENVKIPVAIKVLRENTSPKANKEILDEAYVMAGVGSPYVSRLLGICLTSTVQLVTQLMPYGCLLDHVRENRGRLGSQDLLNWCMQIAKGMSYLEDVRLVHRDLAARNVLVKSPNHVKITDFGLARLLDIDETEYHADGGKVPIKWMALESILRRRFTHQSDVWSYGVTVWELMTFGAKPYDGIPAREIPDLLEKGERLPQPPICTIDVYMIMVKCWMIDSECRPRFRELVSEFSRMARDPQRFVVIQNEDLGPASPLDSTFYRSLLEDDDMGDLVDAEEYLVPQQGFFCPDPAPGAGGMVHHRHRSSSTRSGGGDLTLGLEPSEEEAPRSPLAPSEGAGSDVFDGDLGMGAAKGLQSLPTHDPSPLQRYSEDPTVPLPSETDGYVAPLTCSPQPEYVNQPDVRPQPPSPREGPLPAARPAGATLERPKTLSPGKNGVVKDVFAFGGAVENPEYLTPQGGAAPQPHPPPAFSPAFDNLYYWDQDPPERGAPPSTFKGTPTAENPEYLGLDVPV

Usually viability stands for a read-out of living cells in per cent, often relative to untreated cells. As a reminder, the inhibition is the drop in the measured response relative to a control, in per cent. With `CCSC1=C(C#N)C(c2ccccc2OC)CC(=O)N1` (stereo not drawn), the viability in [1] is 92%; in [3], 92% (inactive); in assay [4], 86.3% (inactive); in assay [5], 99.8% (inactive); in assay [6] (setting [16]), 92.8%; in assay [6] (setting [17]), 99.8%. The viability is 94.1% (inactive) in [12] and 91.6% (inactive) in [13]. Besides, in assay [2], the Her2 level is 97.5% (inactive). Also, in [6] (H69AR cells + 2 uM doxorubicin), the differential viability (reversal) was 6.97% (inactive). The inhibition in assay [7] was -1.73% (inactive); in assay [8], -2.33% (inactive); in assay [14], 1.78% (inactive). Further, the growth inhibition in assay [9] is -3.36% (inactive); in [10] it was 0.71% (inactive). For the same molecule, the viability increase in assay [11] was 0.28% (inactive). In assay [15], the RAM network inhibition is 1.8% (inactive).
As to `O=C(c1cccc(F)c1)N1CCc2ccccc21`, the viability is 96.5% in assay [1]; 96.5% (inactive) in assay [3]; 91.2% (inactive) in assay [4]; 98.9% (inactive) in [5]; 95.6% in assay [6] (setting [16]); 98.9% in [6] (setting [17]). Moreover, the viability in assay [12] is 86.3% (inactive); in assay [13] it was 96% (inactive). For the same molecule, the Her2 level in assay [2] was 80% (inactive). The differential viability (reversal) in assay [6] (H69AR cells + 2 uM doxorubicin) is 3.25% (inactive). The inhibition is -5.14% (inactive) in assay [7], 0.98% (inactive) in [8] and 0.88% (inactive) in [14]. In addition, the growth inhibition is -19.5% (inactive) in [9] and -20.4% (inactive) in assay [10]. Besides, the viability increase in [11] was -5.03% (inactive). The RAM network inhibition in assay [15] is 2.7% (inactive).
As for `COc1cccc2cc(C(=O)OC3CCN(C)CC3)c(=O)oc12`, the viability in assay [1] was 96%; in assay [3], 96% (inactive); in assay [4], 94.7% (inactive); in [5], 105% (inactive); in assay [6] (setting [16]), 86.5%; in assay [6] (setting [17]), 105%. Also, the viability was 104% (inactive) in assay [12] and 107% (inactive) in [13]. Moreover, in assay [2], the Her2 level is 103% (inactive). For the same molecule, the differential viability (reversal) in assay [6] (H69AR cells + 2 uM doxorubicin) was 18.2% (inactive). The inhibition in assay [7] is -3.08% (inactive); in [8], 0.67% (inactive); in [14], -0.245% (inactive). Further, the growth inhibition in [9] was -7.33% (inactive); in assay [10], -8.68% (inactive). In addition, the viability increase in assay [11] was -3.68% (inactive). The RAM network inhibition in [15] is 2.9% (inactive).
`Cc1cc(C)n(-c2cc(N3CCOCC3)ncn2)n1`: the viability is 101% in assay [1]; 101% (inactive) in assay [3]; 93.2% (inactive) in assay [4]; 91.7% (inactive) in [5]; 89.1% in assay [6] (setting [16]); 91.7% in assay [6] (setting [17]). Moreover, the values for the viability in assay [12] and in assay [13] were 93% (inactive) and 93.1% (inactive), respectively. Moreover, in assay [2], the Her2 level is 90.5% (inactive). In addition, the differential viability (reversal) in assay [6] (H69AR cells + 2 uM doxorubicin) was 2.58% (inactive). Also, the inhibition is -3.47% (inactive) in assay [7], 3.67% (inactive) in assay [8] and 0.035% (inactive) in assay [14]. Further, the growth inhibition was -3.3% (inactive) in assay [9] and 12.9% (inactive) in assay [10]. Besides, the viability increase in [11] is -1.2% (inactive). Moreover, in assay [15], the RAM network inhibition was 2.04% (inactive).
Regarding `CCOc1ccccc1N(CC(=O)N1CCCCCC1)S(C)(=O)=O`, the viability in assay [1] is 99%; in assay [3] it was 99% (inactive); in assay [4], 97.5% (inactive); in assay [5] it was 99.8% (inactive); in assay [6] (setting [16]), 89.5%; in assay [6] (setting [17]), 99.8%. Also, the figures for the viability in assay [12] and in assay [13] were 91.1% (inactive) and 99.4% (inactive), respectively. For the same molecule, the Her2 level in assay [2] was 97% (inactive). In addition, the differential viability (reversal) in [6] (H69AR cells + 2 uM doxorubicin) is 10.3% (inactive). Moreover, the inhibition in assay [7] is -1.3% (inactive); in assay [8], 1.15% (inactive); in assay [14] it was 0.65% (inactive). The growth inhibition in assay [9] is -4.37% (inactive); in assay [10], -10.9% (inactive). The viability increase in [11] was -1.33% (inactive). Moreover, the RAM network inhibition in assay [15] is 3.99% (inactive).
Take `O=C(CSc1nnc(Cn2c(=O)sc3ccccc32)n1-c1ccccc1)Nc1nccs1`: the viability in [1] is 97%; in assay [3] it was 97% (inactive); in assay [4] it was 66.9% (inactive); in [5], 84.2% (inactive); in assay [6] (setting [16]), 84%; in assay [6] (setting [17]) it was 84.2%. Besides, the values for the viability in assay [12] and in [13] were 89.5% (inactive) and 90% (inactive), respectively. Further, the Her2 level in assay [2] was 106% (inactive). In assay [6] (H69AR cells + 2 uM doxorubicin), the differential viability (reversal) was 0.24% (inactive). The inhibition in assay [7] is -5.73% (inactive); in assay [8], -4.43% (inactive); in assay [14], 2.44% (inactive). The growth inhibition in assay [9] was 11.2% (inactive); in assay [10], 27.2% (inactive). In addition, in [11], the viability increase was -3.44% (inactive). For the same molecule, in assay [15], the RAM network inhibition was 2.05% (inactive).
Consider `COc1ccc(OC)c(NC(=O)CSc2nnc(Cc3cccn3C)n2-c2ccc(F)cc2)c1`, for which the viability was 81% in assay [1]; 81% (inactive) in [3]; 62.7% (inactive) in [4]; 85.6% (inactive) in assay [5]; 77.9% in [6] (setting [16]); 85.6% in assay [6] (setting [17]). Also, the viability is 97.1% (inactive) in assay [12] and 92% (inactive) in assay [13]. The Her2 level in assay [2] is 90% (inactive). Moreover, in assay [6] (H69AR cells + 2 uM doxorubicin), the differential viability (reversal) is 7.76% (inactive). Also, the inhibition in assay [7] is 3.59% (inactive); in assay [8] it was 0% (inactive); in assay [14], -0.57% (inactive). Besides, the growth inhibition in assay [9] is 4.57% (inactive); in [10], 16.1% (inactive). Moreover, the viability increase in assay [11] was -5.9% (inactive). Further, the RAM network inhibition in assay [15] is 2.89% (inactive).
Turning to `Cc1ccccc1NC(=O)C1CCCN(S(=O)(=O)c2cccc3cccnc23)C1` (stereo not drawn), the viability in assay [1] is 90.5%; in assay [3], 90.5% (inactive); in [4] it was 94.6% (inactive); in [5] it was 93.2% (inactive); in [6] (setting [16]) it was 92.2%; in assay [6] (setting [17]), 93.2%. In addition, the viability in [12] is 82.1% (inactive); in assay [13], 81.2% (inactive). In [2], the Her2 level is 96.5% (inactive). Also, the differential viability (reversal) in [6] (H69AR cells + 2 uM doxorubicin) was 0.99% (inactive). Further, the inhibition in assay [7] was -1.73% (inactive); in [8], -5.25% (inactive); in [14], 3.01% (inactive). The growth inhibition in [9] is -13.1% (inactive); in assay [10], -16.6% (inactive). Also, the viability increase in [11] is -2.23% (inactive). Also, the RAM network inhibition in assay [15] is 1.93% (inactive).
For the molecule `COc1ccc(/C=N/O)cc1COc1ccc(NC(C)=O)cc1`, the viability in assay [1] is 115%; in assay [3], 115% (inactive); in [4], 102% (inactive); in assay [5], 103% (inactive); in assay [6] (setting [16]), 90.2%; in assay [6] (setting [17]), 103%. Moreover, the viability was 90.9% (inactive) in assay [12] and 93.4% (inactive) in [13]. The Her2 level in assay [2] is 98% (inactive). Moreover, the differential viability (reversal) in assay [6] (H69AR cells + 2 uM doxorubicin) is 13.2% (inactive). For the same molecule, the figures for the inhibition in [7], in assay [8] and in assay [14] were -4.32% (inactive), 1.9% (inactive) and 0.83% (inactive), respectively. In addition, the results for the growth inhibition in assay [9] and in assay [10] were -5.25% (inactive) and -2.58% (inactive), respectively. Besides, the viability increase in [11] is -0.85% (inactive). Also, in [15], the RAM network inhibition was 0.92% (inactive).
